# From publication PMC7862700, “An all-to-all approach to the identification of sequence-specific readers for epigenetic DNA modifications on cytosine”
# How the values were obtained:
# Test in all cases: DAPPL (digital affinity profiling via proximity ligation, sequencing); 10 mM Tris-HCl pH 7.5, 50 mM NaCl, 1 mM DTT, 4% glycerol, room temperature, 30 min; GST-TFs on glutathione beads, 16-mer random dsDNA library, 0.1% formaldehyde crosslink after washing; high values mean tight binding
# FLI1 = target: T1, FLI1 (Homo sapiens, UniProt Q01543 1-452); settings: protein: recombinant; tags: N-terminal GST; dsDNA, one strand shown
# T1 sequence: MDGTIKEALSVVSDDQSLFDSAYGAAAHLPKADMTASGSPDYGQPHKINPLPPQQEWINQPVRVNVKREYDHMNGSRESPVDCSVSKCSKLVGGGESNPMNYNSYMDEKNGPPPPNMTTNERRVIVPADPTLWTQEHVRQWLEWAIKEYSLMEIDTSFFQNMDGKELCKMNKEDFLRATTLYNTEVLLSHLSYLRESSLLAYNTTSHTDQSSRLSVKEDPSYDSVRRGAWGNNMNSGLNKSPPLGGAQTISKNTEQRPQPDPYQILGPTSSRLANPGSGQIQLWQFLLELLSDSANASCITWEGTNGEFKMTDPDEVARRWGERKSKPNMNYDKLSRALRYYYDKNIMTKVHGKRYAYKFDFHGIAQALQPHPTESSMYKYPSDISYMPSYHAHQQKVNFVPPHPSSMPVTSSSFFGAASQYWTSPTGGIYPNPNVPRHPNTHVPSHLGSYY
# Summary of the method: (§1)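 A tag-only sample was pooled with DNA-barcoded human transcription factors that had been expressed in yeast as GST fusions and captured on glutathione beads. The pools were incubated for 30 min at room temperature with 200 nmole of a random double-stranded 16-mer DNA library in Tris/NaCl/DTT/glycerol buffer, then washed, crosslinked with 0.1% formaldehyde, proximity-ligated (BsaI/T4 ligase, 1 h, 37 °C), PCR-amplified and sequenced on an Illumina NextSeq500. Binding signal is each hexamer's read frequency for a factor divided by its frequency for the tag-only sample.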
# ELK1 = target: T2, ELK1 (Homo sapiens, UniProt P19419 1-428); settings: protein: recombinant; tags: N-terminal GST; dsDNA, one strand shown
# T2 sequence: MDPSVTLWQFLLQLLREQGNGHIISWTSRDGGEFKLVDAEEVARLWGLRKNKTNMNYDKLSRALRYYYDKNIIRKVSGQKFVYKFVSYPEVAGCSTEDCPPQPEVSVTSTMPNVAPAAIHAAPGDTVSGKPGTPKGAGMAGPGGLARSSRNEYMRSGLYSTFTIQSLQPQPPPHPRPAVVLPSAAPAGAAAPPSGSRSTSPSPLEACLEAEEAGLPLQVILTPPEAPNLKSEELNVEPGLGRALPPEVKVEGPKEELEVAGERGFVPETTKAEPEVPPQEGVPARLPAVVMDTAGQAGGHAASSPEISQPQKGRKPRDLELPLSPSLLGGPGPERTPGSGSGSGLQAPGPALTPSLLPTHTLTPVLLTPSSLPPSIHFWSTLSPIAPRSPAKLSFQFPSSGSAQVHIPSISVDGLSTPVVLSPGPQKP
# Summary of the method: as §1
# GABPA = target: T3, GABPA (Homo sapiens, UniProt Q06546 1-454); settings: protein: recombinant; tags: N-terminal GST; dsDNA, one strand shown
# T3 sequence: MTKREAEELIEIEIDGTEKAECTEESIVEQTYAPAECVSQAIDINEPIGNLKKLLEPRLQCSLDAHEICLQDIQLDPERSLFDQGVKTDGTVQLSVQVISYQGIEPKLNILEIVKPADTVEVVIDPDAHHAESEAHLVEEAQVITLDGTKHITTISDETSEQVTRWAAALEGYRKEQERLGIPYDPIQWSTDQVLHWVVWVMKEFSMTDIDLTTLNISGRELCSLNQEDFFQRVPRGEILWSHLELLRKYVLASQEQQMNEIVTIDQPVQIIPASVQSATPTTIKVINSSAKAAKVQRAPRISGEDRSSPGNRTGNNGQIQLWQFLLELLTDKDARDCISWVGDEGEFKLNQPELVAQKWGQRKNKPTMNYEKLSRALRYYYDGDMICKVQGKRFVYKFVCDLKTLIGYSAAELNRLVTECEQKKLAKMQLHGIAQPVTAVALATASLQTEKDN
# Summary of the method: as §1
# ERG = target: T4, ERG (Homo sapiens, UniProt P11308 1-479); settings: protein: recombinant; tags: N-terminal GST; dsDNA, one strand shown
# T4 sequence: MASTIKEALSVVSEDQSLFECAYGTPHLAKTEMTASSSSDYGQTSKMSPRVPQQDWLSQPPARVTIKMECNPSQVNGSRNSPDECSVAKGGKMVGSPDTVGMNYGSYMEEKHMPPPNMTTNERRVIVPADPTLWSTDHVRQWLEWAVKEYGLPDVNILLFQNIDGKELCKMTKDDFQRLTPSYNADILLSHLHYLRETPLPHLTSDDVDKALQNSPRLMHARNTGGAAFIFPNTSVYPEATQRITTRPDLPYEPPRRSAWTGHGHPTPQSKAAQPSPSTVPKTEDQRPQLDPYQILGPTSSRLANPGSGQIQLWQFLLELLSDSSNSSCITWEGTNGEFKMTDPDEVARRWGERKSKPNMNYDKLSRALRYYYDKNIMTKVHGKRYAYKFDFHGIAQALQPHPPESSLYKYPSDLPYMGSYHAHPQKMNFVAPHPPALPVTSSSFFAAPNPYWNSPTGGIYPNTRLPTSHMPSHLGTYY
# Summary of the method: as §1
# ELF1 = ELF1 (Homo sapiens, UniProt P32519 1-619); settings: protein: recombinant; tags: N-terminal GST; dsDNA, one strand shown
# Summary of the method: as §1
# EHF = target: T5, EHF (Homo sapiens, UniProt Q9NZC4 1-300); settings: protein: recombinant; tags: N-terminal GST; dsDNA, one strand shown
# T5 sequence: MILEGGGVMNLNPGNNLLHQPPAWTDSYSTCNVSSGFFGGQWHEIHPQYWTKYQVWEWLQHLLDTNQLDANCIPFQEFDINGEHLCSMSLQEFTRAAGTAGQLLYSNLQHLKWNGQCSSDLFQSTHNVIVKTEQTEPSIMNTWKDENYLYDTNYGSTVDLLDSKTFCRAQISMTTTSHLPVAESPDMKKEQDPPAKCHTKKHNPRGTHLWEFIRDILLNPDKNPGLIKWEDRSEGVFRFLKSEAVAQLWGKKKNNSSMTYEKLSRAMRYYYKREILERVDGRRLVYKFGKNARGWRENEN
# Summary of the method: as §1
# SPI1 = SPI1 (Homo sapiens, UniProt P17947 1-270); settings: protein: recombinant; tags: N-terminal GST; dsDNA, one strand shown
# Summary of the method: as §1
# SPIB = SPIB (Homo sapiens, UniProt Q01892 1-262); settings: protein: recombinant; tags: N-terminal GST; dsDNA, one strand shown
# Summary of the method: as §1
# ELK3 = target: T6, ELK3 (Homo sapiens, UniProt P41970 1-407); settings: protein: recombinant; tags: N-terminal GST; dsDNA, one strand shown
# T6 sequence: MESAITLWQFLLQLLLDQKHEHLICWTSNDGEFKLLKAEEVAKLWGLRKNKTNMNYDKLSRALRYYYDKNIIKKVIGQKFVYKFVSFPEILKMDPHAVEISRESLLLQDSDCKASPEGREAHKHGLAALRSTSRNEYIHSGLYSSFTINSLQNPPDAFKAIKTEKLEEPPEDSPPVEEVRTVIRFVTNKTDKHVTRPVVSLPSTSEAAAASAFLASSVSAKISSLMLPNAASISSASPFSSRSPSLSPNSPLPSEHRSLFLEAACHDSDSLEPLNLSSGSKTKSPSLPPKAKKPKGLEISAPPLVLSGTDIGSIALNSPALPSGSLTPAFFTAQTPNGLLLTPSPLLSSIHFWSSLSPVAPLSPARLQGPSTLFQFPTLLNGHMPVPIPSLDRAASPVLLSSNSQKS
# Summary of the method: as §1
# FEV = target: T7, FEV (Homo sapiens, UniProt Q99581 1-238); settings: protein: recombinant; tags: N-terminal GST; dsDNA, one strand shown
# T7 sequence: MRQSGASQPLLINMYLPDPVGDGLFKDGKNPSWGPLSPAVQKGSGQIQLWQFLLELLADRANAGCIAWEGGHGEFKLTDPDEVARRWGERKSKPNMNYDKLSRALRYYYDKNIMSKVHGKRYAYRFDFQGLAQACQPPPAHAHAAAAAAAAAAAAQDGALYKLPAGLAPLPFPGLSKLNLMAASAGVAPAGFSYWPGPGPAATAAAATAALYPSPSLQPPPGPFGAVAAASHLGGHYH
# Summary of the method: as §1
# ETV5 = ETV5 (Homo sapiens, UniProt P41161 1-510); settings: protein: recombinant; tags: N-terminal GST; dsDNA, one strand shown
# Summary of the method: as §1
# HSF1 = HSF1 (Homo sapiens, UniProt Q00613 1-529); settings: protein: recombinant; tags: N-terminal GST; chain copies: 3; dsDNA, one strand shown
# Summary of the method: as §1
# SPIC = target: T8, SPIC (Homo sapiens, UniProt Q8N5J4 1-248); settings: protein: recombinant; tags: N-terminal GST; dsDNA, one strand shown
# T8 sequence: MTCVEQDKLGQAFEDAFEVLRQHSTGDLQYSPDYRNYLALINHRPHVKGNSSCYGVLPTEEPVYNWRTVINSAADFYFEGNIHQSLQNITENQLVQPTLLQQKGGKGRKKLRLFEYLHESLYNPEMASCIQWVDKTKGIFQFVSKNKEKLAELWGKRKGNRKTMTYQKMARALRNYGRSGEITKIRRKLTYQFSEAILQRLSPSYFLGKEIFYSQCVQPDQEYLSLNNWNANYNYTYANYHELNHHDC
# Summary of the method: as §1
# ELF4 = ELF4 (Homo sapiens, UniProt Q99607 1-663); settings: protein: recombinant; tags: N-terminal GST; dsDNA, one strand shown
# Summary of the method: as §1
# ELK4 = target: T9, ELK4 (Homo sapiens, UniProt P28324-2 1-405); settings: protein: recombinant; tags: N-terminal GST; dsDNA, one strand shown
# T9 sequence: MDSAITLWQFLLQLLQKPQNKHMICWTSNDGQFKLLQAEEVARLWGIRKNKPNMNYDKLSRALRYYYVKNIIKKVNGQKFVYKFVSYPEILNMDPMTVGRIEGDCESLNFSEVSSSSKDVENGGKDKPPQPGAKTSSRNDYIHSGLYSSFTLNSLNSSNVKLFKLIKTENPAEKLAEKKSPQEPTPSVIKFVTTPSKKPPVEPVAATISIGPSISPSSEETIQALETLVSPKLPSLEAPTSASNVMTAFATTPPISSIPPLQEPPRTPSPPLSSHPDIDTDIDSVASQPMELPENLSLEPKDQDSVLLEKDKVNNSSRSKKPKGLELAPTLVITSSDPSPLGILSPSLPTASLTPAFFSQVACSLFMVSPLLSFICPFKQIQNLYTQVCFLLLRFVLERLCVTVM
# Summary of the method: as §1
# ETV2 = target: T10, ETV2 (Homo sapiens, UniProt O00321 1-342); settings: protein: recombinant; tags: N-terminal GST; dsDNA, one strand shown
# T10 sequence: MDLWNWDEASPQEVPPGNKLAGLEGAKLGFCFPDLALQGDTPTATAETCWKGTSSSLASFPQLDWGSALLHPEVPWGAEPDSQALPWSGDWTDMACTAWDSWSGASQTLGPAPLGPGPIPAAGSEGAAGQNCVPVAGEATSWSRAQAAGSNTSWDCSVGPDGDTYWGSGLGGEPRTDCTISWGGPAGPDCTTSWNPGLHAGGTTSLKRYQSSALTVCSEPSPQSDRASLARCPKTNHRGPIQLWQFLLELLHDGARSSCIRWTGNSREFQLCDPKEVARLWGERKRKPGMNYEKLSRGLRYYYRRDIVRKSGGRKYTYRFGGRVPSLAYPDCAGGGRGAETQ
# Summary of the method: as §1
# ELF3 = target: T11, ELF3 (Homo sapiens, UniProt P78545 1-371); settings: protein: recombinant; tags: N-terminal GST; dsDNA, one strand shown
# T11 sequence: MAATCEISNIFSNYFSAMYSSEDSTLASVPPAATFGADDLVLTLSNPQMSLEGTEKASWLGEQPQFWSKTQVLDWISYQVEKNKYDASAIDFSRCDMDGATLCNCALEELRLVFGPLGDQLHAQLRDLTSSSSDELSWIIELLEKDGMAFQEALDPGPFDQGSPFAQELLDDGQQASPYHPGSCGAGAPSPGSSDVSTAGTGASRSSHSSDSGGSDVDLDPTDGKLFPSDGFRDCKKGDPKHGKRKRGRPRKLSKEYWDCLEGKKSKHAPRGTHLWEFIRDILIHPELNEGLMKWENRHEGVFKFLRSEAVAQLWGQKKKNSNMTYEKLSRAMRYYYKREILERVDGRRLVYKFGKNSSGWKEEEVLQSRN
# Summary of the method: as §1
# CRX = CRX (Homo sapiens, UniProt O43186 1-299); settings: protein: recombinant; tags: N-terminal GST; dsDNA, one strand shown
# Summary of the method: as §1
# ETV1 = ETV1 (Homo sapiens, UniProt P50549 1-477); settings: protein: recombinant; tags: N-terminal GST; dsDNA, one strand shown
# Summary of the method: as §1
# Chain of ELF4 (Q99607 whole entry): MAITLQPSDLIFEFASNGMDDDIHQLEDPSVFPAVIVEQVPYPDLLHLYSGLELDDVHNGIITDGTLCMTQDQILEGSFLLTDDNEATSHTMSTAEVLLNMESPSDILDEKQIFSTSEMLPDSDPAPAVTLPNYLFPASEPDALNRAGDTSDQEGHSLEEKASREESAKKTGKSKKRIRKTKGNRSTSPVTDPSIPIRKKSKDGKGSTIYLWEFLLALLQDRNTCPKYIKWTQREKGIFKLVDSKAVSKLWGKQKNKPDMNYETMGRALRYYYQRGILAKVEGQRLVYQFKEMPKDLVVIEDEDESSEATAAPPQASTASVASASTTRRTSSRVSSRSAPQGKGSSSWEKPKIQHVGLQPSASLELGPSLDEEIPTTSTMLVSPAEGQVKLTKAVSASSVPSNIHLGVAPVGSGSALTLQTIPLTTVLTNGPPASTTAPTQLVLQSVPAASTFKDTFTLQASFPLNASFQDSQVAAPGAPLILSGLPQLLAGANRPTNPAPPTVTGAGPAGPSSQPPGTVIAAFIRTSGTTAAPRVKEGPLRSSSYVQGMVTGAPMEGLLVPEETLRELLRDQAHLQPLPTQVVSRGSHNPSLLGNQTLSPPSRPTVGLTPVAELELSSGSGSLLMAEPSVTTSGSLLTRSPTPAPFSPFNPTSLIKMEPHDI
# Chain of ELF1 (P32519 whole entry): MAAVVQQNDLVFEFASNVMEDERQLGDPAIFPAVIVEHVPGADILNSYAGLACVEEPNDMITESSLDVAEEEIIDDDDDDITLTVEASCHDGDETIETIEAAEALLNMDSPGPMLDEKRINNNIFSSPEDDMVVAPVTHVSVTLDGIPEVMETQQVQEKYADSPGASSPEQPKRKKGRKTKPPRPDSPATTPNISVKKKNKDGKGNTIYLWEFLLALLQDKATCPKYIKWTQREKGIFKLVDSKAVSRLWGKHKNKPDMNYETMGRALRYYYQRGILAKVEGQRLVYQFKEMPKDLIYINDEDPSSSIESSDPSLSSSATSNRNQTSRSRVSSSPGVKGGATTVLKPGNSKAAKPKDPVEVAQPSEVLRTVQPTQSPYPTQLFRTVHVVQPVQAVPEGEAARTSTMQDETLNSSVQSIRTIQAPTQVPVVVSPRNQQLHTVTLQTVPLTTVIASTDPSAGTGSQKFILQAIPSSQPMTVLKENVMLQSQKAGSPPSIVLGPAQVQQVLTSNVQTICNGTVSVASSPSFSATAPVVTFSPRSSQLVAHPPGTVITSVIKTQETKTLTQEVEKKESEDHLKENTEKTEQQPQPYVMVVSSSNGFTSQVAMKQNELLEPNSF
# Chain of ETV1 (P50549 whole entry): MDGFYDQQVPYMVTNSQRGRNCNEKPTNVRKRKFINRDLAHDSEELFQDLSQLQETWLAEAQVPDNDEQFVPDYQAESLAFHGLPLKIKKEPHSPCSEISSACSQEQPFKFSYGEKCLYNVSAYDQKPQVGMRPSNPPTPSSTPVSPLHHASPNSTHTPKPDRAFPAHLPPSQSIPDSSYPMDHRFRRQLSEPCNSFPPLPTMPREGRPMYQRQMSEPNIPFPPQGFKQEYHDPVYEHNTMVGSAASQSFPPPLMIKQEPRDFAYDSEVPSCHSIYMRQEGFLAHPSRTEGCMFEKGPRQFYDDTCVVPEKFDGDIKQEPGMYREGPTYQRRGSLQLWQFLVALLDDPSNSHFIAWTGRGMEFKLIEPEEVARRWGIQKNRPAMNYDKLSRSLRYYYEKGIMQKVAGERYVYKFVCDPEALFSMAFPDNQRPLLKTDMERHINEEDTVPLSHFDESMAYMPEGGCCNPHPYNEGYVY
# Chain of CRX (O43186 whole entry): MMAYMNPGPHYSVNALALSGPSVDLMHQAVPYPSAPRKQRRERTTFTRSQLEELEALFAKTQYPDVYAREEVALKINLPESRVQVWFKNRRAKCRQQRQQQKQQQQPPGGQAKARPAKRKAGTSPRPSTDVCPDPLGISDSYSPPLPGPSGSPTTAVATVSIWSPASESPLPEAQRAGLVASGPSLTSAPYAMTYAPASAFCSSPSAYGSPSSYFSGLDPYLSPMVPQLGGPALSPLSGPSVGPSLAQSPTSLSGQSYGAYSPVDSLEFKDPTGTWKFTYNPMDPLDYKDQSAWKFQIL
# Chain of HSF1 (Q00613 whole entry): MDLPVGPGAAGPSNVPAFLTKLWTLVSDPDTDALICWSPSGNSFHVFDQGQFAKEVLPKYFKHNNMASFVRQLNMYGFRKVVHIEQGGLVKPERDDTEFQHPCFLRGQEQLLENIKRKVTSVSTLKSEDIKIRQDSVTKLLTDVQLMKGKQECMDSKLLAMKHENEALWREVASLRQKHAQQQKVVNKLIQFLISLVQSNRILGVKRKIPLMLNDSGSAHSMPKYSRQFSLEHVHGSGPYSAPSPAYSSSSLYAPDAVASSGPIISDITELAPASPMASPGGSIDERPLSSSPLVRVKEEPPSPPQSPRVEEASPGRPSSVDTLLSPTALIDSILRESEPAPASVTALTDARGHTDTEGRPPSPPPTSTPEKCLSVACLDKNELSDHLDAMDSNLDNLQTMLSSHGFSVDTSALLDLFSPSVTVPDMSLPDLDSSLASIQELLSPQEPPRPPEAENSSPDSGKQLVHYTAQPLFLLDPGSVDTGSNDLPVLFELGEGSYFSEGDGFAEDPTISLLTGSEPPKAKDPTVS
# Chain of ETV5 (P41161 whole entry): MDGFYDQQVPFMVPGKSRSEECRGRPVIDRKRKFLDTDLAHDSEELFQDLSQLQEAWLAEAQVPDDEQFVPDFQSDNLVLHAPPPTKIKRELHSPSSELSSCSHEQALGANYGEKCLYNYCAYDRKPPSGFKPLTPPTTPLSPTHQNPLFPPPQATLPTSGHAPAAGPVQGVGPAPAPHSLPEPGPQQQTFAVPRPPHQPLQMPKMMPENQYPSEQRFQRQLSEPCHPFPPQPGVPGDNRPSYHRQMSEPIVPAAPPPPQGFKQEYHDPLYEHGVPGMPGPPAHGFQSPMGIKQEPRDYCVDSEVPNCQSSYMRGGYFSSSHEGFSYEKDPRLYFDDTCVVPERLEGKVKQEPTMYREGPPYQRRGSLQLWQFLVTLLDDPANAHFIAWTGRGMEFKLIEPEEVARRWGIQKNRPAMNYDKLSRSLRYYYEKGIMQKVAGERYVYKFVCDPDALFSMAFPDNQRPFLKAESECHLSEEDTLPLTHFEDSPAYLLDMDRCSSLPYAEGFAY
# Chain of SPIB (Q01892 whole entry): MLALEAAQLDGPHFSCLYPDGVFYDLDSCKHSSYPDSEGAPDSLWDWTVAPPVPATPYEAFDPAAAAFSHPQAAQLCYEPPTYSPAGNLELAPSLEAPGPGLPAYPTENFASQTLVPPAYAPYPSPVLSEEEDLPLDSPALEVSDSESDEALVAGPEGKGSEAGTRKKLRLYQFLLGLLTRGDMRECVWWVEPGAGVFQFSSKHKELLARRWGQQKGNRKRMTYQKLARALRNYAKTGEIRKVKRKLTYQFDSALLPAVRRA
sequence,measurement,setting,value
AAAACT,binding signal,FLI1,"1.23 fold enrichment (6-mer frequency, TF over GST control)"
same,binding signal,ELK1,"1.16 fold enrichment (6-mer frequency, TF over GST control)"
same,binding signal,GABPA,"1.15 fold enrichment (6-mer frequency, TF over GST control)"
same,binding signal,ERG,"1.17 fold enrichment (6-mer frequency, TF over GST control)"
same,binding signal,ELF1,"1.25 fold enrichment (6-mer frequency, TF over GST control)"
same,binding signal,EHF,"1.24 fold enrichment (6-mer frequency, TF over GST control)"
same,binding signal,SPI1,"1.17 fold enrichment (6-mer frequency, TF over GST control)"
same,binding signal,SPIB,"1.23 fold enrichment (6-mer frequency, TF over GST control)"
same,binding signal,ELK3,"1.19 fold enrichment (6-mer frequency, TF over GST control)"
same,binding signal,FEV,"1.16 fold enrichment (6-mer frequency, TF over GST control)"
same,binding signal,ETV5,"1.15 fold enrichment (6-mer frequency, TF over GST control)"
same,binding signal,HSF1,"1.18 fold enrichment (6-mer frequency, TF over GST control)"
same,binding signal,SPIC,"1.23 fold enrichment (6-mer frequency, TF over GST control)"
same,binding signal,ELF4,"1.21 fold enrichment (6-mer frequency, TF over GST control)"
same,binding signal,ELK4,"1.1 fold enrichment (6-mer frequency, TF over GST control)"
same,binding signal,ETV2,"1.19 fold enrichment (6-mer frequency, TF over GST control)"
same,binding signal,ELF3,"1.12 fold enrichment (6-mer frequency, TF over GST control)"
same,binding signal,CRX,"1.16 fold enrichment (6-mer frequency, TF over GST control)"
same,binding signal,ETV1,"1.13 fold enrichment (6-mer frequency, TF over GST control)"
